About 83,000 compounds went through this panel and 20% of them were active in at least one assay; those are over-represented in the sample as a whole.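 Percent growth is the endpoint: 0 to 100 indicates growth inhibition (40 means 60% inhibition), 0 means no net growth, and negative values indicate cell death.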 The source made the active and inactive calls. How the source made its calls: active means growth percent below 10; inactive means the rest.

The values below come from PubChem BioAssay (NCI).

For the first test, the system named is CAKI-1 renal. As to the kind of experiment: NCI-60 one-dose screen, 48 h (100 = growth as untreated, 0 = no growth, -100 = all killed). The following applies: 10 µM unless noted.
`CC(C)OC(=O)c1ccc2[nH]c(O)c(C(=Nc3ccc(N(C)C(=O)CN4CCN(C)CC4)cc3)c3ccccc3)c2c1`: the growth is -93.4% (active). In the case of `O=C1C(Cl)=C(Nc2ccc(O)cc2)C(=O)N1Cc1ccc(Cl)cc1`, the growth is 74% (inactive). In the case of `COc1cc(OC)c2sc(-c3ccc(-n4cncc4-c4ccc(OC)c(OC)c4)cc3)nc2c1`, the growth is 8.81% (active). For `CCN(CC)C(=S)SC(SC(=S)N(CC)CC)C(=O)c1nnn(-c2ccc([N+](=O)[O-])cc2)c1C`, the growth is 89.5% (inactive). Turning to `COc1cccc(CNc2ncnc3c2ncn3C2OC(CO)C(O)C2O)c1O` (stereo unspecified), the growth is -2.16% (active). For `CC(C)c1ccc(COCc2cc(CN3CCCC3)c(O)c3ncccc23)cc1`, the growth is 3.91% (active). Turning to `O=C(NCc1ccccc1)Nc1ccccc1CNc1nc(Nc2ccc(OCCN3CCCC3)cc2)ncc1Cl`, the growth was 106% (inactive).

Consider `Cc1ccc(-n2c(=S)[nH]c3sc4c(c3c2=O)CCC(=O)C4)cc1`, for which the growth was 28.6% (inactive). `Oc1c(Cl)cc(Cl)cc1/C=N/Nc1nnc(N/N=C/c2cc(Cl)cc(Cl)c2O)c2ccccc12`: the growth is -34.7% (active).

As for `CCCCCCC1(C)NCCO1` (stereo unspecified), the growth was 92.9% (inactive). With `Clc1ccc2c(c1)N(c1ncnc3ccc(-c4cnc5[nH]ncc5c4)cc13)CC2`, the growth is 11% (inactive).

With `COC(=O)c1cc(-c2ccc(S(C)(=O)=O)cc2)[nH]c1N/N=C/c1c(Cl)cccc1Cl`, the growth is 30.3% (inactive). Take `C=CCn1c(SCC(=O)Nc2ccc(C(=O)/C=C/c3ccc(Cl)cc3)cc2)nnc1-c1cc(-c2ccc(S(N)(=O)=O)cc2)nc2ccccc12`: the growth is 66.3% (inactive).

For `Cc1cc2c(O)c(-c3cc(Cl)ccc3Cl)c3sc(=O)oc3c2cc1C`, the growth is 53.9% (inactive). `CC(=O)N(N=Nc1ccccc1)c1cccc2ccccc12`: the growth is 31.8% (inactive). Regarding `Cc1ccc(-c2nc3nc(-c4ccc(F)cc4)nc(N4CCNCC4)c3o2)cc1`, the growth was 1.35% (active). Regarding `O=c1oc2ccc([N+](=O)[O-])cc2cc1Br`, the growth is 94.5% (inactive).

`COc1ccc2nc(NC(=O)CSc3nnc4n3S(=O)(=O)c3ccccc3N4C)sc2c1`: the growth was 98.3% (inactive). Take `Cc1ccc(-c2nn(-c3ccccc3)cc2C=C2C(=O)ON=C2C(C)C)cc1`: the growth was 61.3% (inactive).

Take `Cc1cccc(N2CCN(CC(O)COc3ccc(Cl)cc3)CC2)c1` (stereo unspecified): the growth is 84.5% (inactive). For the compound `Cc1nc2c(=O)[nH]c(SCC(=O)Nc3cccc(F)c3)nc2[nH]c1=O`, the growth was 89.3% (inactive).

On to `CN(C)c1ccc(/C=C/C(=O)c2ccc(-n3cc(CN4CCN(c5cc6c(cc5F)c(=O)c(C(=O)O)cn6C5CC5)CC4)nn3)cc2)cc1`, for which the growth is 36.9% (inactive). The same measure, in the same setting: the value for `COc1cc2c(c(OC)c1OC)-c1ccc(OC)c(=O)cc1[C@@H](NC(=O)CCl)CC2` was 30.1% (inactive); that for `O=C(Nc1cccnc1Nc1ccc(F)cc1)c1cn(Cc2cccc(Oc3ccccc3)c2)nn1` was 78% (inactive); that for `COc1ccc(-c2ccc3cnc4sc(-c5ccc(OC)cc5)nc4c3n2)cc1` was 96% (inactive). In the case of `CN1CCN(c2ccc(NC(=O)c3cncnc3Nc3ccc(OCc4ccccn4)c(Cl)c3)cc2)CC1`, the growth was 64.2% (inactive).

A further test relates to A498 renal. The test is described as above. The following applies: 10 µM unless noted.
Turning to `CC/C(=C(/c1ccc(Cl)cc1)c1ccc(OCCN2CCCC2)cc1)c1ccc(OC)cc1`, the growth is 108% (inactive). As for `c1cc2[nH]ncc2cc1-c1nc2ccc3[nH]ncc3c2c2c1CCCC2`, the growth was -1.43% (active).

For `O=C(/C=C/c1ccc(Cl)cc1)c1cccc(Nc2nc(Nc3ccccc3)nc(Nc3ccccc3)n2)c1`, the growth was 95.2% (inactive). Regarding `N#Cc1nc(-c2ccccc2)oc1S(=O)(=O)N1CCOCC1`, the growth is 89.7% (inactive). With `O=C1Nc2ccccc2/C1=C\c1nc(-c2ccccc2)n2ccccc12`, the growth is 119% (inactive). Regarding `O=C(COc1ccc(-c2nc3ccccc3[nH]2)cc1)N=Nc1c(O)[nH]c2ccc(Cl)cc12`, the growth is 89.8% (inactive).

In the case of `COc1ccc(NC(=O)c2sc3nc(C)c(C(=O)/C=C/c4cccc(OC)c4)cc3c2N)cc1`, the growth is 14.3% (inactive).

Take `COc1cnc2c(c1)C(=O)c1c-2n(CCCNCCO)c(=O)c2ccncc12`: the growth was -33.3% (active). Consider `O=C(Nc1nc2ccc(F)cc2s1)c1cccnc1Nc1ccc(Cl)cc1`, for which the growth was 17.9% (inactive). The same measure, in the same setting: the value for `N#CC1C=CN(CC(N)=O)c2ccc3cccnc3c21` (stereo unspecified) was 85.9% (inactive). Take `COc1ccc(-c2nc3c(c(-c4ccccc4)nn3-c3ccccc3)c(-c3ccc(N4CCN(C)CC4)cc3)c2C#N)cc1`: the growth is 99.6% (inactive). Consider `Cn1c(=O)c2[nH]c(N/N=C/c3ccccc3Br)nc2n(C)c1=O`, for which the growth is 92.9% (inactive). On the same count and under the same terms, the value for `O=C(Nc1ccc(NC(=O)c2cc(=O)[nH]c3ccccc23)cc1)Nc1cccc(C(F)(F)F)c1` was 100% (inactive). Consider `O=C1C(Cl)=C(Oc2ccccc2)C(=O)c2ccccc21`, for which the growth was 98.7% (inactive). For `CC(C)OC(=O)c1ccc2[nH]c(O)c(C(=Nc3ccc(N(C)C(=O)CN4CCN(C)CC4)cc3)c3ccccc3)c2c1`, the growth was -48.3% (active). Same read-out and setting: the value for `O=C1C(Cl)=C(Nc2ccc(O)cc2)C(=O)N1Cc1ccc(Cl)cc1` was 75.4% (inactive). Turning to `COc1cc(OC)c2sc(-c3ccc(-n4cncc4-c4ccc(OC)c(OC)c4)cc3)nc2c1`, the growth is 56.3% (inactive). The same measure, in the same setting: then `CCN(CC)C(=S)SC(SC(=S)N(CC)CC)C(=O)c1nnn(-c2ccc([N+](=O)[O-])cc2)c1C`, with 67.3% (inactive). Take `COc1cccc(CNc2ncnc3c2ncn3C2OC(CO)C(O)C2O)c1O` (stereo unspecified): the growth was -0.46% (active). Still for that read-out and setting: then `CC(C)c1ccc(COCc2cc(CN3CCCC3)c(O)c3ncccc23)cc1`, with 0.55% (active); and `O=C(NCc1ccccc1)Nc1ccccc1CNc1nc(Nc2ccc(OCCN3CCCC3)cc2)ncc1Cl`, with 77.2% (inactive); and `Cc1ccc(-n2c(=S)[nH]c3sc4c(c3c2=O)CCC(=O)C4)cc1`, with 109% (inactive). As for `Oc1c(Cl)cc(Cl)cc1/C=N/Nc1nnc(N/N=C/c2cc(Cl)cc(Cl)c2O)c2ccccc12`, the growth was -2.98% (active). Take `CCCCCCC1(C)NCCO1` (stereo unspecified): the growth was 96.1% (inactive).

Consider `Clc1ccc2c(c1)N(c1ncnc3ccc(-c4cnc5[nH]ncc5c4)cc13)CC2`, for which the growth was -45.2% (active). `COC(=O)c1cc(-c2ccc(S(C)(=O)=O)cc2)[nH]c1N/N=C/c1c(Cl)cccc1Cl`: the growth is -22.5% (active). On to `C=CCn1c(SCC(=O)Nc2ccc(C(=O)/C=C/c3ccc(Cl)cc3)cc2)nnc1-c1cc(-c2ccc(S(N)(=O)=O)cc2)nc2ccccc12`, for which the growth is 89% (inactive).

For `Cc1cc2c(O)c(-c3cc(Cl)ccc3Cl)c3sc(=O)oc3c2cc1C`, the growth was 30.1% (inactive).

Take `CC(=O)N(N=Nc1ccccc1)c1cccc2ccccc12`: the growth is 115% (inactive).

With `Cc1ccc(-c2nc3nc(-c4ccc(F)cc4)nc(N4CCNCC4)c3o2)cc1`, the growth is 79.5% (inactive). For the compound `O=c1oc2ccc([N+](=O)[O-])cc2cc1Br`, the growth is 99.7% (inactive). `COc1ccc2nc(NC(=O)CSc3nnc4n3S(=O)(=O)c3ccccc3N4C)sc2c1`: the growth is 121% (inactive). Same read-out and setting: the value for `Cc1ccc(-c2nn(-c3ccccc3)cc2C=C2C(=O)ON=C2C(C)C)cc1` was 84.9% (inactive); that for `Cc1cccc(N2CCN(CC(O)COc3ccc(Cl)cc3)CC2)c1` (stereo unspecified) was 115% (inactive); that for `Cc1nc2c(=O)[nH]c(SCC(=O)Nc3cccc(F)c3)nc2[nH]c1=O` was 111% (inactive). Turning to `CN(C)c1ccc(/C=C/C(=O)c2ccc(-n3cc(CN4CCN(c5cc6c(cc5F)c(=O)c(C(=O)O)cn6C5CC5)CC4)nn3)cc2)cc1`, the growth was 61.1% (inactive). As to `COc1cc2c(c(OC)c1OC)-c1ccc(OC)c(=O)cc1[C@@H](NC(=O)CCl)CC2`, the growth was -4.98% (active). `O=C(Nc1cccnc1Nc1ccc(F)cc1)c1cn(Cc2cccc(Oc3ccccc3)c2)nn1`: the growth is 60.5% (inactive). `COc1ccc(-c2ccc3cnc4sc(-c5ccc(OC)cc5)nc4c3n2)cc1`: the growth is 63.4% (inactive).

In the case of `CN1CCN(c2ccc(NC(=O)c3cncnc3Nc3ccc(OCc4ccccn4)c(Cl)c3)cc2)CC1`, the growth is 67.2% (inactive).
